USP1 inh – inhibitors of human USP1/UAF1 deubiquitinase; recombinant USP1/UAF1, Ub-Rhodamine cleavage fluorescence; 390,000 tested, 0.23% active; O94782; Potency, µM (top dose mostly 57.1 µM), without a hit: top-dose activity change, negative = inhibition, hits mostly inhibitors; AID 743255; active = well fitted inhibition curve with a large enough effect; inconclusive = small, poorly fitted or top-dose-only effect; inactive = no such curve, though single readings can be large or run the other way; also: potency is read from the fitted curve at half-maximal effect; % is scaled to controls: 0 for no effect and ±100 for the full control effect; nearly all actives have a fitted effect of over 60% in size
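USP1/UAF1 complex at 1 nM was preincubated with compound for 15 min at room temperature, then Ub-Rho substrate (150nM final) was added. Fluorescence (480/540 nm) was read kinetically, 6 reads every 60 seconds.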
TRHR enhancer – TRH receptor (human) allosteric enhancement | P34981 | TRHR cells, fluo-8 calcium fluorescence, EC20 TRH enhancement | enhancement, % at 2 µM | 360,000 tested, 0.66% active | AID 493056; in the data active = enhancement above about 30%; also: 0% is about no effect
Target sequence (P34981 whole entry, looked up): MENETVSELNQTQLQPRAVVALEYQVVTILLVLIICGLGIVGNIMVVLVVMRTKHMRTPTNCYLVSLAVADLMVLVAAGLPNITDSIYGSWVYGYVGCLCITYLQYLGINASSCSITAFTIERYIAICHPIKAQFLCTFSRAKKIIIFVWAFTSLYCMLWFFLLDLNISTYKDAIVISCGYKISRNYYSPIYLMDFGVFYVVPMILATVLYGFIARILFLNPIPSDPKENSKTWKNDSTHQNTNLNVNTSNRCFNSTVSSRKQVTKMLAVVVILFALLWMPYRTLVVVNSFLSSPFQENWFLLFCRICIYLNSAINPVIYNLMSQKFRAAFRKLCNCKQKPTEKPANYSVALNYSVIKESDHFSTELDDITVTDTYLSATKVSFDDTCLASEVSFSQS
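TRHR-expressing cells loaded with fluo-8 calcium dye were read kinetically (ex 480/em 530) during compound addition, then stimulated with an EC20 of TRH (10 nM final). Enhancement of the Gq-mediated intracellular calcium response was scored.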
D1 ag – activates the human D1 dopamine receptor; AID 504660; activation, % at 2 µM; HEK293 T-REx D1 cells, calcium flux, agonist mode; P21728; 360,000 tested, 1% active; also: 0% is about no effect
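Inducible HEK293 T-REx D1 cells, force-coupled to calcium signalling, were plated at 4000 cells/well with tetracycline and held overnight at 30 C. After no-wash calcium dye loading, compound-evoked calcium rise over 180 s flagged agonists.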
D1 potentiator – potentiators of human D1 dopamine receptor. HEK293 TREx D1 cells, calcium flux, dopamine EC20 potentiation. P21728. potentiation, % at 10 µM. 360,000 tested, 0.036% active; in the data active = potentiation above about 30%; also: 0% is about no effect
D1 antag – blocks dopamine activation of the human D1 receptor; activity change, negative = inhibition, % at 10 µM; AID 504652; HEK293 TREx D1 cells, calcium flux, dopamine EC80; active compounds read low; 360,000 tested, 3.2% active; P21728; in the data active = activity change below about -30%; also: % is scaled to controls: 0 for no effect and ±100 for the full control effect
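Cells carrying a force-coupled, tetracycline-inducible human D1 receptor report calcium flux. Each well gets a 10 s baseline, compound with 180 s monitoring, then an EC80 dopamine stimulus with a second 180 s kinetic read.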
TRHR agonist – agonists of human TRH receptor; P34981; TRHR cells, calcium flux fluo-8, FDSS agonist mode; activation, % at 2 µM; 360,000 tested, 0.18% active; also: 0% is about no effect
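TRHR-expressing cells loaded with fluo-8 calcium dye; 23 nL library compound pin-transferred, kinetic FDSS fluorescence (Ex 480/Em 530) recorded about 180 s for agonist-induced calcium release, before a 10 nM TRH EC20 addition for potentiator mode.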
* = called active by the depositor; u = inconclusive; x = no result shown. Rows were chosen to be rich in hits. Some 4.4% of all compounds tested hit in one or more screens of this group. Rule as the data show it, unless noted: active = activation above about 30%; inactive = the rest.

SMILES	USP1 inh	TRHR enhancer	D1 ag	D1 potentiator	D1 antag	TRHR agonist
Cc1ccc(NS(=O)(=O)c2ccc(C(=O)OCC(=O)Nc3cc(C)on3)cc2)cc1	-17%	0	44*	0	-6	1
O=c1c(Cl)c2oc3ccccc3nc-2c2ccccc12	u	13	75*	0	49	18
Cc1c(C(C)C)c(=O)n(-c2ccc(S(=O)(=O)NC3CCCCC3)cc2)n1C	-11%	-20	4	-4	-52*	0
Nc1nonc1C(=O)NCCNCc1ccc(Cl)c(Cl)c1	-27%	2	1	-1	-3	0
O=C(NCCc1ccccc1)C1CCCN1S(=O)(=O)c1cccc2nsnc12 (centres undefined)	-25%	-2	5	0	-3	0
CC(=O)c1ccc(Nc2nc(N3CCOCC3)nc(N3CCOCC3)n2)cc1	-17%	40*	0	5	12	0
O=C(NCc1cccnc1)c1nn(-c2ccc(F)cc2)nc1CO	-16%	4	0	-1	-2	-2
CCCCn1c(=O)c(CCC(=O)OCC(=O)NC(=O)NCCC(C)C)nc2ccccc21	-8%	30*	1	0	2	0
COc1ccc(CNC(=O)CSc2nc3ccsc3c(=O)n2Cc2ccccc2Cl)cc1	-11%	-5	7	3	9	0
Cc1ccc(C(=O)Oc2oc(-c3ccccc3)nc2C=Nc2ccc(N(C)C)cc2)cc1	-1%	8	9	1	-10	0
CCc1nn(CC(=O)N2CCN(c3cccc(C(F)(F)F)c3)CC2)c(=O)c2cccn12	-5%	8	24	-5	-41*	0
CCC(C(=O)Nc1ccc(C(=O)Nc2ccccc2C(=O)O)cc1)c1ccccc1 (centres undefined)	-25%	-4	2	-5	-65*	0
CC(=O)Nc1ccc(OCc2nnc(-c3ccccc3)o2)cc1	-8%	-4	11	-8	-48*	0
O=C(C1CCN(S(=O)(=O)c2cccc3nsnc23)CC1)N1CCc2ccccc2C1	-6%	-4	2	-14	-44*	-1
O=C1N(Cc2cccc(Cl)c2)C[C@@H]2C[C@@H](c3ccc4nonc4c3)N3CCC[C@@]123	-18%	-1	8	-5	-36*	-1
COc1ccccc1C1CC(c2ccccc2)=NN1S(=O)(=O)c1ccccc1 (centres undefined)	-4%	-1	4	2	-34*	0
CCn1cc(CN2CCC(C(=O)Nc3cccc(-c4cccc(F)c4)c3)CC2)cn1	-3%	-2	18	-10	-38*	0
CN1CCc2c(sc3c2C(=O)NC(c2ccccn2)N3)C1 (centres undefined)	32µM*	9	1	13	-3	0
O=C(NCCCN1CCN(c2ccccc2)CC1)c1nnc(Cc2ccc(F)cc2)o1	-12%	-2	0	-3	-9	0
O=c1ccc2cc(O)c(O)cc2o1	-11%	-1	2	-4	-41*	0
O=C(Nc1ccc(-c2nc3ccccc3[nH]2)cc1)c1ccc(N2C(=O)CCC2=O)cc1	-1%	1	0	-3	-50*	0
Brc1ccc(CNCCCSc2nnnn2-c2ccccc2)cc1	-21%	0	95*	1	-4	1
Cc1ccc(C(=O)Nc2ccccc2[N+](=O)[O-])cc1S(=O)(=O)N1CCOCC1	-24%	-1	1	-6	-34*	0
CCN(CC)c1ccc(NC(=O)CN2C(=O)c3cccnc3Sc3ccccc32)c(C)c1	-6%	-2	0	-4	-22	-1
CCOC(=O)C1CCN(S(=O)(=O)c2cccc3nonc23)CC1	0%	-6	4	-1	-6	0
SMILES	USP1 inh	TRHR enhancer	D1 ag	D1 potentiator	D1 antag	TRHR agonist
COc1ccc(S(=O)(=O)N2CCCCC2)cc1NC(=O)CCNC(=O)c1ccccc1Cl	-16%	-8	1	-3	-70*	-1
COc1cccc(NC(=O)C2=C(C)C(=O)OC23CCN(C(C)=O)CC3)c1	-20%	2	-1	1	1	1
O=S(=O)(Nc1cccc(-c2ccc(N3CCCCC3)nn2)c1)c1ccc(Cl)s1	u	5	1	1	-15	0
O=C(OCC1CCCO1)c1ccc2c(c1)N(Cc1ccccc1F)C(=O)c1ccccc1S2(=O)=O (centres undefined)	u	-3	3	-5	-1	0
Cc1ccc(N2CCn3c2nc2c3c(=O)n(Cc3cccc(Cl)c3)c(=O)n2C)cc1C	-4%	-3	1	-2	-11	0
O=C(NCc1ccco1)c1cccc2c1C(=O)c1ccc(/C=C/c3ccccc3)cc1S2(=O)=O	-29%	x	x	x	x	x
O=[N+]([O-])c1cccc(-c2nn(-c3ccccc3)cc2CO)c1	-15%	4	2	5	1	2
Cn1cc(CN2CCN(c3ncccn3)CC2)c(-c2cccc(Cl)c2)n1	u	-5	3	-1	-2	0
Cc1ccc(NC(=O)C(=O)NCCN2CCN(C(=S)Nc3ccccc3)CC2)cc1	-18%	0	4	-3	-34*	-1
COC(=O)c1cc(NC(=O)c2nn(C)c3c2COc2ccccc2-3)cc(C(=O)OC)c1	0%	5	0	-2	-55*	0
CCOc1cc(S(=O)(=O)Nc2ncn[nH]2)ccc1Br	-10%	5	2	-5	-52*	0
COc1ccc(CNC(=O)C2CCN(C(=O)c3ccc(-n4ccc5ccccc54)s3)CC2)cc1	-17%	7	5	-4	-5	0
CCc1ccc2oc(-c3cc(NC(=O)c4cc([N+](=O)[O-])ccc4N4CCOCC4)ccc3Cl)nc2c1	-24%	3	0	-5	-4	2
Fc1ccc(NC(=S)N2N=CCC2c2ccccc2)cc1 (centres undefined)	-18%	6	77*	-4	-2	-1
COc1ccc(NS(=O)(=O)c2cccc(C(=O)OCC(=O)Nc3cc(C)on3)c2)cc1	7%	8	9	-2	-15	0
CCOC(=O)c1c(C)oc2nc(C)nc(NCc3ccccc3OC)c12	-17%	-12	2	-5	-37*	0

Screening results (PubChem)
